The test system of this test is Trypanosoma brucei. The test can be described thus: Trypanosoma brucei 72 hour study. Type of test: functional, organism-based. On the set-up: scale not given: in the data most compounds retested in dose-response had high values.

Each structure is given as a SMILES string. Among all 66,000 compounds or so, about 960 (1.5%) showed an effect of 50% or more. The full list was thinned out, with strong results kept by preference.

In the case of `O=C(C1=CCCC1)N1CCO[C@H]2[C@@H](Oc3ccccn3)CC[C@@H]21.O=C(O)C(F)(F)F`, the “Percent Effect” value (30 µM, 30.03 µM) was 21.55%.
For `COCCNC(=O)N1CCCC1COc1ccccc1` (configuration not stated), the “Percent Effect” value (30.3 µM, […]) is -9.999%.
As for `Cc1nccn1CCC1CCNCC1.Cl.Cl`, where the note is “30.3 µM, […]”, the “Percent Effect” value is -19.74%.
Same read-out and setting: the same measure for `Cc1nc(C2(O)CCCNCC2)sc1CCOc1ccccc1Cl.Cl` (configuration not stated): 102.3%; for `Cc1cccc(CN(Cc2cccnc2)C2CC(C)(C)NC(C)(C)C2)n1.O=C(O)CC(O)(CC(=O)O)C(=O)O`: -21.3%; for `CC(C)CC(=O)N1CC(=O)c2sc(Nc3ccc(C#N)cc3)nc2C1`: -13.31%.
On to `CCc1cc(N2C[C@H](C3CC3)[C@@H](N)C2)nc(N2CCOCC2)n1`, for which the “Percent Effect” value (30 µM, 30.03 µM) is on record as -22.85%.
Same read-out and setting: the same measure for `Br.Cc1ccc(C(=O)CN(C2=NCCCCC2)c2ccccc2)cc1`: -7.636%.
Consider `COCC1CN(C(=O)Nc2cc(Cl)cc(Cl)c2)CCO1` (configuration not stated), for which, for the setting “30.3 µM, […]”, the “Percent Effect” value is -16.88%.
For the compound `COc1ccc(C(=O)C2CCCN(c3cc(N)ncn3)C2)c(C)c1` (configuration not stated), the “Percent Effect” value (30.3 µM, […]) was 35.59%.
As for `Cc1occc1C(=O)NCC(=O)N(C)CCCOc1ccccc1`, where the note is “30 µM, 30.03 µM”, the “Percent Effect” value is given as -44.45%.
In the case of `O=C(C1CCCC1)N1C[C@@H]2CCN(c3cnccn3)C[C@@H]2C1.O=C(O)C(F)(F)F`, the “Percent Effect” value (30.3 µM, […]) came to -13.6%.
Still for that read-out and setting: next, `FC1(F)CCN(Cc2cccnc2)CC12CCN(c1ccccc1)C2.O=C(O)C(F)(F)F.O=C(O)C(F)(F)F.O=C(O)C(F)(F)F` (configuration not stated): 100.3%.
Consider `COC(=O)c1ccc(N2CCN(C(=O)c3cnc(C)cn3)C(C)C2)cc1` (configuration not stated), for which the “Percent Effect” value (30.3 µM, […]) is listed as 8.397%.
Still for that read-out and setting: the same measure for `CCn1ncc(-c2cc(C(F)(F)F)nc(N3CCC(N)CC3)n2)c1C`: 100.2%; for `Cl.O=S(=O)(N1CCCC1)N1CC[C@H](c2ccccc2)[C@H]2NCCCC[C@H]21`: -20.77%.
Turning to `Cc1ccoc1-c1nnc(CNC2CCCN(c3cccnn3)C2)o1` (configuration not stated), the “Percent Effect” value (30.3 µM, […]) is 3.988%.
Take `CN1CCN(C(=O)C2CCCN(c3cccnn3)C2)CC1` (configuration not stated): the “Percent Effect” value (30.3 µM, […]) was 101%.
On to `O=C(Nc1cnccn1)[C@@H]1COC[C@H]2CN(C3CCC3)C[C@H]21.O=C(O)C(F)(F)F`, for which, under “30 µM, 30.03 µM”, the “Percent Effect” value came to -9.316%.
The same measure, in the same setting: the same measure for `COc1cc(Cc2nc3c([nH]2)CC(C)(C)CNC3=O)cc(OC)c1`: -74.64%; for `COCC(C)NCc1nc(-c2ccc(C)cc2)c(-c2ccccn2)[nH]1` (configuration not stated): 72.12%; for `CCn1cnnc1CN(C)Cc1nc(-c2cc(OC)ccc2F)oc1C`: -24.61%.
The same measure, in the same setting: the same measure for `CCN(CC)c1ccc(CNC(=O)N2CCC(C#N)CC2)cc1`: 36.77%.
The same measure, in the same setting: the same measure for `O=C(O)C(F)(F)F.OCCN1CCOC2(CCCN(c3cccc(F)c3)C2)C1` (configuration not stated): 21.19%.
On to `CCCNC(=O)c1cc2c(s1)CCN2C(=O)c1ccccc1`, for which the “Percent Effect” value (30.3 µM, […]) stood at -5.969%.
Regarding `Cc1occc1C(=O)N1C[C@@H](OCc2cccnc2)[C@H]2OCCC[C@@H]21.O=C(O)C(F)(F)F`, under “30 µM, 30.03 µM”, the “Percent Effect” value is -8.947%.
As to `Cc1cc2c(=O)n3c(nc2s1)CCN(Cc1[nH]cnc1C)CC3.Cl`, the “Percent Effect” value (30.3 µM, […]) was -2.938%.
For the compound `CCN(CC)C1COc2c(cc(Br)c(C)c2C)C1=O` (configuration not stated), the “Percent Effect” value (30.3 µM, […]) is on record as -8.815%.
Consider `CCC1(CO)CCCN(Cc2nccn2Cc2ccccc2)C1` (configuration not stated), for which, for the setting “30 µM, 30.03 µM”, the “Percent Effect” value is -5.033%.
For the compound `O=C(NCC1CCOC1)N1CCN(Cc2ccc3c(c2)OCO3)CC1` (configuration not stated), for the setting “30.3 µM, […]”, the “Percent Effect” value is 1.586%.
Consider `N#Cc1c2n(c3c(=O)[nH]cnc13)CCCC2`, for which, where the note is “30 µM, 30.03 µM”, the “Percent Effect” value came to -59.85%.
As to `CCCN1CCCC(O)(c2nc(C)c(COc3ccccc3)s2)CC1` (configuration not stated), under “30.3 µM, […]”, the “Percent Effect” value is recorded as 37.82%.
The same measure, in the same setting: the same measure for `CCS(=O)(=O)N1CCCC(Cc2cnccn2)C1` (configuration not stated): -26.51%.
Take `Nc1ncc(CN2CCC(O)(c3ccccc3F)CC2)cn1`: the “Percent Effect” value (30.3 µM, […]) is reported as -5.013%.
For `CCS(=O)(=O)N1Cc2ccccc2CC1C(=O)OCc1c(C)noc1C` (configuration not stated), the “Percent Effect” value (30 µM, 30.03 µM) was determined as -54.09%.
With `COc1ccc(C(=O)NC[C@H]2COCc3nc4cc(C)ccc4n32)cc1`, where the note is “30.3 µM, […]”, the “Percent Effect” value is given as 101.3%.
On the same count and under the same terms, next, `CCn1c(CN2CCCC(O)(c3ccc(F)cc3)CC2)cnc1SC.O=C(O)CC(O)(CC(=O)O)C(=O)O` (configuration not stated): -0.3019%.
On the same count and under the same terms, the same measure for `CCOC(=O)C1CCCCN1Cc1c[nH]nc1-c1cc2ccccc2o1` (configuration not stated): 58.53%.
Still for that read-out and setting: next, `Cc1nccc(NCc2cncc3c2CCN(CC2CCOC2)C3)n1.Cl.Cl` (configuration not stated): -74.45%; `CCC(=O)N1CCC2(CC1)CC(CC(=O)N(C)C)c1ccc(F)cc12` (configuration not stated): -4.762%.
`Cc1ccc(C2COCCN2C(=O)c2ccc(F)c(F)c2)o1` (configuration not stated): the “Percent Effect” value (30 µM, 30.03 µM) stood at 29.67%.
For the compound `CC(C)(C)SCC(=O)NCCc1csc(N2CCCC2)n1`, the “Percent Effect” value (30 µM, 30.03 µM) is on record as -0.8864%.
Consider `Cc1ccc(O[C@@H]2C[C@H]3CN(C(=O)c4cccnc4)CCN3C2)cc1.O=C(O)C(F)(F)F.O=C(O)C(F)(F)F`, for which the “Percent Effect” value (30 µM, 30.03 µM) is reported as 12.8%.
For `Cc1cc(COC(=O)[C@@H]2Cc3ccccc3CN2S(C)(=O)=O)no1`, the “Percent Effect” value (30 µM, 30.03 µM) turned out to be 77.9%.
Same read-out and setting: next, `CC(C)(C)NC(=O)CN1CCNCC1.Cl.Cl`: -49.47%; `CCN(CC)S(=O)(=O)c1ccc(CNC(=O)N2CCCCCC2)cc1`: 27.66%.
With `O=C1CN(C(=O)[C@H]2CC[C@]3(CC2)CNC(=O)c2ccccc2O3)CCN1`, where the note is “30.3 µM, […]”, the “Percent Effect” value is reported as -6.646%.
As for `COCCNC(=O)[C@H]1C[C@@H]2CCN(c3ccccc3)C[C@H]2O1.O=C(O)C(F)(F)F`, for the setting “30.3 µM, […]”, the “Percent Effect” value is -28.03%.
The same measure, in the same setting: the same measure for `CCc1ccc(-c2cc(C(F)(F)F)nc(N3CCC(N)CC3)n2)cc1`: 100.3%.
Regarding `O=C(O)c1ccccc1-c1c(-c2ccccc2)ncn1C[C@H]1CCCN1`, where the note is “30 µM, 30.03 µM”, the “Percent Effect” value is 7.799%.
`Cc1cnc(N2CCC3(CCN(CC4CCCC4)C3=O)CC2)nc1.O=C(O)C(F)(F)F`: the “Percent Effect” value (30.3 µM, […]) was -22.16%.
`COc1ccc(C)cc1NC(=O)Nc1cnc(N2CCCC2)nc1`: the “Percent Effect” value (30 µM, 30.03 µM) is reported as -9.808%.
Consider `CN(C)C(=O)c1cnc2n1CCN(Cc1ccccc1)C2.O=C(O)C(F)(F)F`, for which the “Percent Effect” value (30 µM, 30.03 µM) is -11.93%.
For `CCN1c2ccc(-c3cncn3CCCn3ccnc3C)cc2CC1C.Cl` (configuration not stated), the “Percent Effect” value (30.3 µM, […]) worked out at 7.904%.
Still for that read-out and setting: next, `Cc1cc(CN2CCC(CNS(=O)(=O)c3ccccc3F)CC2)c(C)o1`: 3.502%.
Turning to `CCCn1cc(S(=O)(=O)N[C@H]2CN(CCO)C[C@@H]2C2CC2)cn1`, the “Percent Effect” value (30 µM, 30.03 µM) was -20.35%.
Consider `CN(C)CCN1CCCC12CCN(Cc1nccn1C)CC2.O=C(O)C(F)(F)F.O=C(O)C(F)(F)F.O=C(O)C(F)(F)F`, for which, for the setting “30.3 µM, […]”, the “Percent Effect” value is listed as -91.45%.
